PubChem BioAssay (NCI)
The panel holds about 83,000 compounds, 20% with a hit somewhere; the sample as a whole holds those more often.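 Testing used 96-well plates and a 48-hour single-concentration exposure. Example: -40 means 40% of the starting cells died.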 Unmarked numbers belong to inactive results. Calls of active or inactive are those of the source. Rule for the calls: active = growth percent below 10; inactive = the rest.

Experiments:
Test in all cases: NCI-60 one-dose screen, 48 h (100 = growth as untreated, 0 = no growth, -100 = all killed)
Details in all cases: 10 µM unless noted
NCI-H23 lung = tested on: NCI-H23 lung
NCI-H226 lung = tested on: NCI-H226 lung
NCI-H322M lung = tested on: NCI-H322M lung
HOP-62 NSCLC = tested on: HOP-62 NSCLC
NCI-H460 lung = tested on: NCI-H460 lung
786-0 renal = tested on: 786-0 renal
MDA-MB-231 breast = tested on: MDA-MB-231 breast
SF-268 CNS = tested on: SF-268 CNS
SF-539 CNS = tested on: SF-539 CNS
U251 CNS = tested on: U251 CNS
UACC-62 melanoma = tested on: UACC-62 melanoma
SK-MEL-28 melanoma = tested on: SK-MEL-28 melanoma
SN12C renal = tested on: SN12C renal
UO-31 renal = tested on: UO-31 renal
OVCAR-8 ovarian = tested on: OVCAR-8 ovarian
OVCAR-3 ovarian = tested on: OVCAR-3 ovarian
MDA-MB-435 melanoma = tested on: MDA-MB-435 melanoma
SW-620 colon = tested on: SW-620 colon
MCF7 breast = tested on: MCF7 breast
KM12 colon = tested on: KM12 colon

SMILES	growth (NCI-H23 lung)	growth (NCI-H226 lung)	growth (NCI-H322M lung)	growth (HOP-62 NSCLC)	growth (NCI-H460 lung)	growth (786-0 renal)	growth (MDA-MB-231 breast)	growth (SF-268 CNS)	growth (SF-539 CNS)	growth (U251 CNS)	growth (UACC-62 melanoma) [%]	growth (SK-MEL-28 melanoma) [%]	growth (SN12C renal)	growth (UO-31 renal)	growth (OVCAR-8 ovarian)	growth (OVCAR-3 ovarian)	growth (MDA-MB-435 melanoma)	growth (SW-620 colon)	growth (MCF7 breast)	growth (KM12 colon)
C[CH2][Pb]([CH2]C)([CH2]C)[O]C(=O)COC	-2.61% (active)	6.09% (active)	-11.1% (active)	-16.2% (active)	3.94% (active)	-46.4% (active)	8.7% (active)	-14.8% (active)	-41.8% (active)	-12.1% (active)	19.3	18.2	2.97% (active)	-9.22% (active)	3.57% (active)	-3.39% (active)	-12.3% (active)	-28.3% (active)	0.034% (active)	5.08% (active)
Nc1ccc(N)c2c1Oc1ccccc1O2	85.7%	84.5%	97.2%	95.5%	117%	93.2%	78.5%	105%	89.1%	94.3%	98.6	108	86.1%	134%	97.5%	99%	109%	102%	98%	97.3%
CNC(=O)Oc1ccccc1	107%	102%	107%	116%	104%	104%	110%	107%	107%	108%	102	86.2		98.8%	110%	108%		101%	87%	100%
